PubChem BioAssay AID1851 (National Center for Advancing Translational Sciences (NCATS), 2009)
Several values for one entry are separate records, joined by “and”; a condition that tells them apart may be missing. Identical values can stand only once. The campaign covered roughly 16,000 compounds. About 4,000 (25%) were called active. Inconclusive results (about 26%) are left out. Calls follow the shape of the dose curve; as a rule, active = well fitted curve in the direction sought with a large enough effect; inconclusive = small, poorly fitted or top-dose-only effect, or effect the other way; inactive = no such curve, though single readings can be large or run the other way. Not all results are given here. Some structures have more than one record in an assay (separate samples or runs), and their calls can disagree.

biological target: Cytochrome P450 2C9 (Homo sapiens) (UniProt P11712); experiment: Cytochrome panel assay with activity outcomes; details: recombinant CYP, pro-luciferin dealkylation, luminescence, p450-cyp2c9; series mostly up to 57.1 µM
% is scaled to controls: 0 for no effect and ±100 for the full control effect.

Cytochrome P450 2C9 (Homo sapiens), sequence (P11712 whole entry, looked up): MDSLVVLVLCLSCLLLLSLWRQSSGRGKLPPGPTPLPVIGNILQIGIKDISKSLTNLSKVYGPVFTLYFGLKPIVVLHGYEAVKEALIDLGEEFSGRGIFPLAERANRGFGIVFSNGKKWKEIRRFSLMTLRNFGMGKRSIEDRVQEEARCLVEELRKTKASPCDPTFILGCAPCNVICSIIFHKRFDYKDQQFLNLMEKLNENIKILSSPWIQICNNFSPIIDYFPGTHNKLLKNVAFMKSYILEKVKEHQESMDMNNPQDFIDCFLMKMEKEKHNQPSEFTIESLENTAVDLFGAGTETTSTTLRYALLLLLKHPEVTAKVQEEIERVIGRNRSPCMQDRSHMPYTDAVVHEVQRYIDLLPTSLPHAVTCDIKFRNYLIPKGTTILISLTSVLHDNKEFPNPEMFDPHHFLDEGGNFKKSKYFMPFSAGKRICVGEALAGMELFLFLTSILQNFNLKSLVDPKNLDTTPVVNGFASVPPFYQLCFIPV

Compound	AC50	activity, negative = inhibition
Cc1scc2c1N(C(=O)CN1CCN(C)CC1)c1ccccc1NC2=O	inactive and 2.51 µM (active)	
Nc1ccc(-c2sc(N)nc2-c2ccccc2)cc1	28.2 µM (active)	
COC(=O)[C@@]1(Cc2ccc(OC)cc2)[C@@H]2C(=CC(=O)[C@H]2CC(=O)C(=O)N2CCCC2)CN1C(=O)c1ccccc1	10 µM (active)	
NS(=O)(=O)c1cc2c(cc1Cl)N[C@@H](C(Cl)Cl)NS2(=O)=O	inactive	
CC(N)=NCCCC[C@H](N)C(=O)O	inactive	
O=C(Nn1cc(C(=O)N2CCN(c3ccccc3F)CC2)c2ccccc2c1=O)c1cnccn1	4.47 µM (active)	
CC12CS(=O)(=O)CC1SC(=S)N2c1ccccn1 (stereo unspecified)	inactive	
CNCCC=C1c2ccccc2CCc2ccccc21	inactive	
O=C(c1cnccn1)N1CCC2(CC1)CCN(c1ccccn1)CC2	inactive	
O=C(c1ccc2nc3ccc(Cl)cc3c(=O)n2c1)N1CCOCC1	inactive	
CNCCCC1c2ccccc2C=Cc2ccccc21	inactive	
CN(C(=O)COc1cccc(Br)c1)C1CCS(=O)(=O)C1 (stereo unspecified)	inactive	
COCCOC(=O)C1=C(C)NC(=O)N(C(C)=O)C1c1ccc(Cl)cc1 (stereo unspecified)	4.47 µM (active)	
COc1ccc2[nH]cc(CCNc3cc(-c4ccoc4)ncn3)c2c1		-23.3% [at 2.29 µM] (inactive)
Cc1sc(NC(=O)c2ccco2)c(C(c2ccncc2)N2CCOCC2)c1C (stereo unspecified)	2.24 µM (active)	
O=C(/C=C/c1ccco1)Nc1ccc(Oc2ccccc2)cc1	5.01 µM (active)	
Cn1c[n+](C)cc1/C=N/O	inactive	
COCCNc1ncnc2ccc(-c3cccc(OC)c3)cc12		26.2% [at 2.29 µM] (inactive)
O=S(=O)(c1ccccc1)N1CCC2(CC1)CN(Cc1ccccc1)C2	inactive	
Cc1ccccc1-c1nc(NC2CCNCC2)c2ccccc2n1		10.8% [at 2.29 µM] (inactive)
COc1ccc(CNc2ccnc(-c3ccccc3CN(C)C)n2)c(OC)c1		10.2% [at 2.29 µM] (inactive)
CC[C@H]1C(=O)OC[C@H]1Cc1cncn1C		-28.6% [at 25.6 µM] (inactive)
CCOC(=O)N1CCN(C(=O)c2ccc(NC(C)=O)cc2)CC1	inactive	
CN(CC(=O)O/N=C(\N)c1ccccn1)S(=O)(=O)c1ccccc1	inactive	

Compound	AC50	activity, negative = inhibition
O=c1cc(CF)[nH]c(=S)[nH]1		8.7% [at 11.4 µM] (inactive)
COc1c(O)cc2c(c1O)[C@@H]1O[C@@H](CO)[C@@H](O)[C@@H](O)[C@@H]1OC2=O	inactive	
O=C(O)[C@H](CCc1ccccc1)N1C(=O)c2ccccc2C1=O		-7.78% [at 11.4 µM] (inactive)
COc1ccc(CNc2ccnc(-c3ccc4c(c3)OCO4)n2)c(OC)c1		-25.6% [at 2.29 µM] (inactive)
COc1ccc2[nH]c(=O)c(NC(N)=S)nc2c1	inactive	
CC[C@@]12CCCN3CCc4c(n(c5ccccc45)C(=O)C1)[C@H]32	inactive	
Fc1ccc(NC(=S)NCCc2ccccc2)c(F)c1F	5.01 µM (active)	
N#C/C(=C/c1cccc(C(F)(F)F)c1)c1nc(CCN2C(=O)c3ccccc3C2=O)cs1	0.178 µM (active)	
CCN1C(=O)C(CC(=O)Nc2ccc(OC)cc2)N(Cc2cccs2)C1=S (stereo unspecified)	7.08 µM (active)	
Cc1cc([N+](=O)[O-])nn1CC(=O)NNC(=S)Nc1ccc(F)cc1	inactive	
COC(=O)N1CCC2(CCCN(C(=O)Nc3cccc(F)c3)C2)CC1	inactive	
Cn1nccc1C(=O)Nc1ccc(Cl)cc1	inactive	
COc1ccc(CNc2ncncc2-c2cccc(NS(C)(=O)=O)c2)c(OC)c1		-18.5% [at 2.29 µM] (inactive)
O=C1[C@@H]2[C@H]3[C@H](O)[C@H](O)C/C(=N/OCc4ccccc4)[C@@H]3CC[C@H]2C(=O)N1c1ccc(F)cc1F		12.2% [at 11.4 µM] (inactive)
CN1CCN(C2=Nc3ccccc3Oc3ccc(Cl)cc32)CC1	inactive	
COCOc1ccc(Br)cc1C(=O)[C@H]1O[C@H]1c1cccc(OC)c1		8.38% [at 11.4 µM] (inactive)
CCN1CCc2nc(N)oc2CC1	inactive	
c1ccc(NN(Cc2cnccn2)c2ccccc2)cc1	3.16 µM (active)	
COC(=O)C1=C(C)NC(C)=C([N+](=O)[O-])[C@H]1c1ccccc1C(F)(F)F	2 µM (active)	
Cn1c([N+](=O)[O-])cnc1CN1CCN(CCO)CC1		8.6% [at 11.4 µM] (inactive)
Nc1nc(Sc2ccc([N+](=O)[O-])c3nonc23)c2[nH]cnc2n1	3.16 µM (active)	
COc1ccc(C(=O)Oc2cc(/C=N/NS(=O)(=O)c3ccc(C)cc3)ccc2OC)cc1	2.24 µM (active)	
Cc1cc(NC(=O)c2ccco2)ccc1-n1cnnn1	10 µM (active)	
O=C(NC12CC3CC(CC(C3)C1)C2)C12CC3CC(C1)CC(n1cnc(Cl)n1)(C3)C2	12.6 µM (active)	

Compound	AC50	activity, negative = inhibition
Nc1ccccc1CCCC(=O)O		1.29% [at 11.4 µM] (inactive)
CCSC1=C(C#N)C2(CCCCC2)C(C#N)=C(N)N1	2.82 µM (active)	
C[C@@](N)(Cc1ccc(O)cc1)C(=O)O	inactive	
CCCOc1ccc(CSC(CC(=O)O)C(=O)O)cc1 (stereo unspecified)	inactive	
O=C(c1cc(-c2ccc(Cl)cc2Cl)on1)N1CCN(C(=O)c2ccco2)CC1	7.08 µM (active)	
CC(=O)N1CCc2cc(Br)cc(S(=O)(=O)N3CCN(C(=O)c4ccco4)CC3)c21	5.01 µM (active)	
O=c1ccc(NS(=O)(=O)c2ccc(Cl)cc2)cn1Cc1ccc(Cl)c(Cl)c1	1.78 µM (active)	
CN(C)C(=O)/N=N\C(=O)N(C)C	inactive	
Cc1cc(C(=O)N[C@H](c2ccccc2)[C@@]2(C)C[C@@H]2[C@@H](C)C(=O)Nc2ccc3ccccc3c2)n(C)n1	7.94 µM (active)	
O=C(Nc1ccccc1)/C(=C\c1ccc2c(c1)OCO2)NC(=O)c1ccco1	10 µM (active)	
CN1CCN(c2ncc3nc(-c4cc(F)cc(F)c4)c(=O)n(Cc4cccs4)c3n2)CC1	inactive	
COc1ccc(C2C(C#N)=C(N)N(Nc3ccccc3)C3=C2C(=O)CC(C)(C)C3)cc1C (stereo unspecified)	1.58 µM (active)	
COc1cccc(C(CC(=O)Nc2cccc3ccccc23)NC(=O)c2ccccc2)c1 (stereo unspecified)	0.251 µM (active)	
NS(=O)(=O)c1ccc(NCc2cnc3ccccc3n2)cc1		1.39% [at 11.4 µM] (inactive)
COc1cccc(-c2nccc(N(C)Cc3ccco3)n2)c1		2.63% [at 2.29 µM] (inactive)
Nc1[nH]c(=O)nc2c1ncn2[C@H]1O[C@@H](CO)[C@@H](O)[C@@H]1O		-0.314% [at 11.4 µM] (inactive)
O=C1CC(c2cccs2)c2cc3c(cc2N1)OCO3 (stereo unspecified)	15.8 µM (active)	
CC(C)[C@H](N)c1nnc(SCc2ccc(Cl)cc2)o1	1.78 µM (active)	
C=CCn1c(=O)c2c(nc(Br)n2Cc2ccccc2Cl)n(C)c1=O	14.1 µM (active)	
CCCCCCCCCCCCCC(=O)O[C@H](CC(=O)O)C[N+](C)(C)C	inactive	
Cc1[nH]n(C(C)(C)C)c(=O)c1Sc1ccccc1	7.08 µM (active)	
COc1nc(/C(N)=N/O)nc(N2CCCCC2)n1	inactive	
COc1ccc2c(c1)CCCC21NC(=O)N(CC(N)=O)C1=O (stereo unspecified)	inactive	
CN(C)c1ccc(-c2cncnc2N(C)Cc2ccco2)cc1		-17.3% [at 2.29 µM] (inactive)

Compound	AC50	activity, negative = inhibition
COc1ncc2nc(-c3cn(C)c4ccccc34)c(=O)n(C)c2n1	inactive	
COC(=O)NCC(c1cccnc1)N1CCN(c2ccccc2OC)CC1 (stereo unspecified)	inactive	
CN(C)c1nc(N)c(C(=O)N=C(N)N)nc1Cl	inactive	
CC(=O)NCCNc1ccnc(-c2ccccc2C(F)(F)F)n1		9.95% [at 2.29 µM] (inactive)
O=C(NCCCN1CCOCC1)c1cc2c(s1)CSC2	inactive	
COCCn1c(=O)c(-c2ccc(Cl)cc2)nc2cnc(Nc3ccccc3)nc21	inactive	
CCOC(=O)N/N=C/c1ccc(F)cc1	inactive	
Cn1nc(C(F)(F)F)c(C(=O)Nc2ccc(F)cc2F)c1Sc1cccc(C(F)(F)F)c1	1.58 µM (active)	
CC(C)(C)OC(=O)[C@H]([C@@H]1N[C@@H](C(=O)O)C(C)(C)S1)N1C(=O)c2ccccc2C1=O		19% [at 11.4 µM] (inactive)
COc1ccc2c(=O)c(-c3ccccc3C)c(C)oc2c1	17.8 µM (active)	
CN(C)CCOC(=O)c1ccc(N)cc1		-8.18% [at 11.4 µM] (inactive)
O=C(c1ccccc1)c1cc(F)c(N2CCOCC2)cc1Cl	inactive	
Cc1ccc(Oc2ncc(CN3CCOCC3)s2)cc1	inactive	
COc1ccc(NC(=O)N2CC[C@@]3(CCCN(C(=O)c4cnccn4)C3)C2)cc1	inactive	
COC(=O)[C@@H]1CC[C@H](C)[C@@H](c2ccc(C)cc2)N1C(=O)c1ccc(/C=N\OC[C@@H]2O[C@H](c3ccccc3)C=C[C@@H]2Oc2ccc(OC)cc2)cc1		-16.2% [at 11.4 µM] (inactive)
Cc1ccc(S(N)(=O)=O)cc1NC(=O)/C=C/c1cccs1	inactive	
CCOC(=O)c1sc2c(c1C)c(=O)c(C(=O)OCC)cn2CC	inactive	
Cc1noc(C)c1-c1nc(Nc2ccc(F)cc2)c2ccccc2n1		-2.69% [at 2.29 µM] (inactive)
CCCc1nnc(SCC(=O)N2CCCCC2)n1CC1CCCO1 (stereo unspecified)	inactive	
CCC[C@@H]1C[C@@]1(CCC)C(NC(=O)c1ccco1)c1ccc(Cl)cc1 (stereo partly specified)	15.8 µM (active)	
CN[C@@H]1[C@H](O[C@@H]2O[C@H](CO)[C@@H](N)[C@H](O)[C@@H]2O)O[C@H]2C[C@@H](N)[C@@H](O[C@H]3[C@@H](O)[C@H](O)[C@H](N)C[C@@H]3N)O[C@H]2[C@H]1O	inactive	
COc1ccc(-c2nc3cnc(Nc4cccc(OC)c4)nc3n(CCC#N)c2=O)cc1	inactive	
Cc1ccc(CNC(=O)Cn2c(=O)oc3ccccc32)o1	inactive	
CC(C)=CCC/C(C)=C/CO/N=C1/C[C@@H](O)[C@@H](O)[C@@H]2[C@@H]3C(=O)N(C(C)(C)C)C(=O)[C@H]3CC[C@@H]12		-9.91% [at 11.4 µM] (inactive)
